Data published in PubChem BioAssay.
Unmarked numbers belong to inactive results. Activity calls are given as the source filed them.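 The calls were made as follows: active = mean inhibition over 43.08%, the solvent-only control mean plus 3 SD; inactive = the rest.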

biological target: Nuclear receptor coactivator 3 (Homo sapiens) (UniProt Q9Y6Q9); experiment: NCOA3 GAL4-fusion reporter inhibition – cell-based, luminescence, quadruplicate, confirmation (AID 588792); settings: HEK293 GAL4-SRC3 luciferase reporter, at 3.6 µM, hits give high values;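 also: 0% = DMSO treated cells and 100% = gossypol at 36 µM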
Sequence (Q9Y6Q9 whole entry, looked up, the tested form may be a part): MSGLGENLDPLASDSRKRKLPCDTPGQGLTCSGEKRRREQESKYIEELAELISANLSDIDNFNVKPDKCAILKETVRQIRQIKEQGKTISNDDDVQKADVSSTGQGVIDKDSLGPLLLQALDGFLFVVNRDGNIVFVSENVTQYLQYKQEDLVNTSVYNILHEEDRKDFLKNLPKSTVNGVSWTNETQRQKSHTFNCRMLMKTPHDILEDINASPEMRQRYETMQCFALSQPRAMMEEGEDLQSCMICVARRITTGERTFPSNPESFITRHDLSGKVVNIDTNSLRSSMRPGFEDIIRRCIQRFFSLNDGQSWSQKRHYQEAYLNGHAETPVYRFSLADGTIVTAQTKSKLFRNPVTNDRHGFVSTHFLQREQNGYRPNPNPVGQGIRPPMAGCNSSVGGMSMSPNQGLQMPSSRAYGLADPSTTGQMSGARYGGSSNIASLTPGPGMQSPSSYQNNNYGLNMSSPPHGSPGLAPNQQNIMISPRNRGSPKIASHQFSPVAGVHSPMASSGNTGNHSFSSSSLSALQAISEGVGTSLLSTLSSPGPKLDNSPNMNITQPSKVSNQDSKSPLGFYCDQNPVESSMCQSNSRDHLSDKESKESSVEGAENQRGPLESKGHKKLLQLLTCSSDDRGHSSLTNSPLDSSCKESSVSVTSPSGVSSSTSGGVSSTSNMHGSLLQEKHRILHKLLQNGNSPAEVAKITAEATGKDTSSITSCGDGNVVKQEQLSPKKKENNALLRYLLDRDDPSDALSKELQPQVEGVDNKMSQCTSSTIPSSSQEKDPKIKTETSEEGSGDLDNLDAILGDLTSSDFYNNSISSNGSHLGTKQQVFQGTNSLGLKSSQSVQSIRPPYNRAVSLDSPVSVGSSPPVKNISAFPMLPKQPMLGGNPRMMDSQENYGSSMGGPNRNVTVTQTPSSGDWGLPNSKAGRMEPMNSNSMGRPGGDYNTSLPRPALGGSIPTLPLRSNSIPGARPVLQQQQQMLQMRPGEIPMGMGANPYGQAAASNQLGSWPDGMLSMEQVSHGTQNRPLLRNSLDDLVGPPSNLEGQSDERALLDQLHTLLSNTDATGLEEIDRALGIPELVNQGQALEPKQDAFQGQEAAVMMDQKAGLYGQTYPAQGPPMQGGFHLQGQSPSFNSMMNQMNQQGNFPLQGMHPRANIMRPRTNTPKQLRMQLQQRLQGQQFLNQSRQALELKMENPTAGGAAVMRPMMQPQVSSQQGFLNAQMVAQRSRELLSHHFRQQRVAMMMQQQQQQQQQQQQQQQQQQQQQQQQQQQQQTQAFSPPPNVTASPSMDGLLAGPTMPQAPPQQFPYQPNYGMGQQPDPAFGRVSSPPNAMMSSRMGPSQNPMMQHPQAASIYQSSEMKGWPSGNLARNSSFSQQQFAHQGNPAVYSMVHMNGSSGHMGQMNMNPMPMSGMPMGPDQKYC

In order of falling inhibition:
1. CN(C)S(=O)(=O)c1ccc(N2CCN(S(=O)(=O)c3ccc(F)cc3)CC2)c(Cl)c1  41.9%
2. NC(=S)Nc1cc(Cl)cc(Cl)c1  23.7%
3. COc1ccc(C(Cl)=C(C=O)c2ccc(OC)c(OC)c2)cc1OC  22.3%
4. CCc1ccc([C@@H]2CC(=O)[C@@H]3CN(S(=O)(=O)c4ccccc4C)[C@H](c4ccc(Cl)cc4)C[C@@H]3N2S(=O)(=O)c2ccc(C)cc2)cc1  15.5%
5. COc1ccc(-n2c(-c3ccc(Br)cc3)c[n+]3c2SC(C)C3)cc1 (stereo not given)  12.5%
6. Cn1nc(CC(=O)Nc2ccc3c(c2)OCCO3)c2ccccc2c1=O  9.58%
7. Cc1cccc(Nc2nc(N)c([N+](=O)[O-])c(N3CC(C)CC(C)C3)n2)c1 (stereo not given)  3.08%
8. c1ccc2c(c1)OCC(CNc1ncnc3sccc13)O2 (stereo not given)  1.57%
9. O=C(N/N=C/c1cc(Br)ccc1O)c1cccc(N2CCCC2=O)c1  1.45%
10. COc1ccc(Oc2ccc(/C=C/C(=O)c3ccc(O)cc3)cc2[N+](=O)[O-])cc1  -5.49%
11. N=c1c(C(=O)NCC2CCCO2)cc2c(=O)n3ccccc3nc2n1Cc1cccnc1 (stereo not given)  -8.73%
12. COc1cccc(/C=C/C(=O)OCC(=O)N2CCCC2)c1OC  -12.6%
13. CCOC(=O)c1c(C)sc2c1N(C(=O)CCl)c1cc(Cl)ccc1S2  -14.3%

With `CC(=NNC(=O)c1ccncc1)c1ccc2ccccc2c1O` the inhibition was 45.1% (active).
`Cc1cc(C)c2nc(C(F)(F)F)c(C#N)c(N)c2c1` was tested, and the inhibition was 45.1% (active).
